According to PubChem BioAssay (NCI):
About 83,000 compounds went through this panel and 20% of them were active in at least one assay; those are over-represented in the sample as a whole.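 48-hour exposure, single concentration, 96-well plates; percent growth endpoint where 0 means no net growth. Active: below 10.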 Values without a mark were called inactive. Active and inactive are the calls of the source.

The compounds below were run on SNB-19 CNS (assay: NCI-60 one-dose screen, 48 h (100 = growth as untreated, 0 = no growth, -100 = all killed)). Conditions: 10 µM unless noted.
Method: Growth inhibition of the SNB-19 human tumor cell line is measured as a screen for anti-cancer activity. Cells are grown in 96 well plates and exposed to the test compound for 48 hours. Compounds are tested at a single concentration, which is 10^-5 M for most compounds. The reported endpoint is percent growth (GI% or GIPRCNT), where numbers from 0 - 100% represent growth inhibition, and numbers from -100% - 0 represent cell death. For example, a value of 40 represents 60% growth inhibition. A value of 0 means no net growth occurred over the course of the experiment. A value of -40 indicates 40% of cells at the beginning of the experiment died by the end of the experiment. A value of -100 means all cells are dead at the end of the experiment.
NCI-60 Human Tumor Cell Lines Screen was performed using the standard one-dose NCI protocol, which is described in more detail at https://dtp.cancer.gov/discovery_development/nci-60/default.htm.
Compounds with GIPRCNT values below 10 were considered active. Activity score was based on GIPRCNT using the following formula: […]
Score is 0 for GIPRCNT values of 100 or above, 50 for GIPRCNT values of 0, and 100 for GIPRCNT values of -100.

For `Cc1cc(N)c2cc(NC(=O)/C=C\c3ccccc3Cl)ccc2n1`, the growth was -86.3% (active).
`O=C1c2cccc(NCCN=Cc3cc(O)ccc3O)c2C(=O)c2c(NCCN=Cc3cc(O)ccc3O)cccc21` was tested, and the growth was -22.4% (active).
`Cc1ccccc1NC(=O)c1sc2nc(C)c(C(=O)/C=C/c3ccccc3)cc2c1N` was tested, and the growth was 2.8% (active).
`O=C(/C=C(/C=C/c1cccc2[nH]ccc12)OB(F)F)/C=C/c1cccc2[nH]ccc12` was tested, and the growth was -7.8% (active).

Going from `Cc1ccccc1/C=C1\CN(C(=O)OC(C)(C)C)C/C(=C\c2ccccc2C)C1=O` to `O=C1C(Cl)=C(Oc2ccccc2)C(=O)c2ccccc21`, the growth rises from 39.1% to 58.4%.

First: CCNc1nc(-c2ccc(Cl)c(OC)c2)c(-c2ccnc(NCCCNS(=O)(=O)c3ccc(Cl)cc3)n2)s1
Second: O=S(=O)(NCCNc1nccc(-c2c(-c3cccc(F)c3)nc3occn23)n1)c1ccc(Br)cc1
The growth of the first is lower: 81.8% for the first, 93.3% for the second.

Compared with `CN(Cc1ccc(C(F)(F)F)cc1)CC(O)C(=O)Nc1ccc(Cl)cc1` (stereo not given), `O=C(O)/C(=C\c1ccc(Cl)cc1)c1ccc(Cl)cc1` is higher in growth: 31.4% for the first, 103% for the second.

First: N=C(N)c1ccc(-c2ccc(-c3ccc(F)cc3)o2)o1
Second: N#CC1=C(N)Oc2c(sc3c(F)cccc23)C1c1ccc(F)cc1 (stereo not given)
The growth of the first is lower: 26.7% for the first, 27.3% for the second.

Compared with `OCCNCCCOc1ccc2ncnc(Nc3ccc(Oc4cccc(C(F)(F)F)c4)c(Cl)c3)c2c1`, `O=C(Nc1ccc(NC(=O)c2cc(=O)[nH]c3ccccc23)cc1)Nc1cccc(C(F)(F)F)c1` is lower in growth: 44.9% for the first, 23.8% for the second.

Going from `CCOC(=O)CNP(=O)(OC[C@@H](Cc1ccccc1)NC(=O)c1cc2ccccc2s1)Oc1ccccc1` (stereo not given in full) to `O=C(Nc1nn(-c2ccc(Cl)cc2Cl)nc1-c1ccccc1)c1ccccc1`, the growth rises from 87.7% to 105%.

First: C=C(C)[C@@H]1CC[C@]2(C)[C@H](CC=C3[C@@H]4[C@H](C)[C@@H](C)CC[C@]4(CO)CC[C@]32C)[C@@]1(C)CCCN
Second: Cn1cccc1C(=O)C1C(c2cccc([N+](=O)[O-])c2)C2C3CCCCC3CN2C12C(=O)Nc1ccc(Cl)cc12 (stereo not given)
The growth of the first is higher: 72.3% for the first, 53.2% for the second.

Compared with `COc1cc(-c2nc(SCC(C)C)nc(Nc3cccc4ccccc34)c2C#N)cc(OC)c1OC`, `COc1ccc(C(c2cc(OC)c(OC)c(OC)c2)N2CCN(c3ccccc3)CC2)cc1` (stereo not given) is lower in growth: 106% for the first, 84.1% for the second.

Going from `CCOC(=O)Cn1c(O)c(N=Nc2ccc(S(N)(=O)=O)cc2)c2cc(Br)ccc21` to `CCCC(=O)NC(c1ccc2c(c1)OCO2)c1ccc2cccnc2c1O` (stereo not given), the growth falls from 91.4% to 29.5%.

Compared with `CCc1nc2c(=O)[nH]cnc2o1`, `COc1ccc(N2CCC(=O)NC2=S)cc1` is lower in growth: 112% for the first, 105% for the second.

Going from `O=C1Nc2ccc(Br)cc2/C1=N/c1n[nH]c(=S)s1` to `CCN1CC(=O)N(/N=C2\C(=O)Nc3ccccc32)C1=S`, the growth falls from 101% to 91.9%.

Compared with `CC1=C(Nc2ccc(N3CCN(C)CC3)cc2)C(=O)c2cncnc2C1=O`, `O=C1NCCC12CCN(c1c(Cl)cncc1-c1ccc(O)cc1)CC2` is higher in growth: 97.3% for the first, 98.9% for the second.

Going from `O=C(CCCCCCN1CC(=O)N2[C@H](c3cc(Br)cs3)c3[nH]c4ccccc4c3C[C@H]2C1=O)NO` to `O=C1NC(=O)c2c1c1c3ccccc3ccc1c1[nH]c3ccc(Br)cc3c21`, the growth falls from 41.1% to 23.8%.

First: O=C(Cn1cc(CN2C(=O)c3ccccc3S2(=O)=O)nn1)Nc1nc2ccccc2s1
Second: Cc1nnc(-n2c(O)cc(=O)n(-c3ccccc3)c2=S)nc1/C=C/c1ccc(N(C)C)cc1
The growth of the first is higher: 98.1% for the first, 59.8% for the second.

Compared with `O=C(c1cc2ccccc2o1)c1nn(-c2ccccc2)/c(=N/N=Cc2cn(-c3ccccc3)nc2-c2cc3ccccc3oc2=O)s1`, `C/C(=N\NC(=O)c1ccccc1O)c1cccc(/C(C)=N/NC(=O)c2ccccc2O)n1` is lower in growth: 101% for the first, 20% for the second.

Going from `COc1cccc(CNc2ncnc3c2ncn3C2OC(CO)C(O)C2O)c1O` (stereo not given) to `C#CCn1cnc2c(Nc3cccc(NC(=O)C=C)c3)ncnc21`, the growth rises from 31.2% to 89.9%.

Compared with `Cc1ccc(Cl)cc1Nc1nc(C(F)(F)F)ccc1C(=O)N/N=C/c1cccnc1`, `C=CCn1c(SCC(=O)NCc2cc(C)c(O)c(C)c2)nc2ccc(Cl)cc2c1=O` is higher in growth: 36.8% for the first, 99.7% for the second.

In the case of `OB(O)c1cccc(-c2nc3ccc4[nH]ncc4c3c3c2CCCC3)c1`, the growth is reported as 78.4%.

In the case of `CCOC(=O)c1c(C)c2c(n1C)CSc1cc(C(=O)c3ccccc3)c(=O)[nH]c1-2`, the growth is reported as 102% [100 µM].
